Results: PubChem BioAssay (NCI)
The panel holds about 79,000 compounds, 15% with a hit somewhere; the sample as a whole holds those more often. Activity calls are given as the source filed them. Rule as the data show it: active = growth inhibition above about 70%; inactive = the rest.

Columns and labels:
[1] = NCI Yeast Anticancer Drug Screen. Data for the rad52 strain (AID 147);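 also: 0% = growth of vehicle-treated control cultures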; details: S. cerevisiae rad52 mutant growth inhibition, stronger effect = higher value
In short: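 Here a repair-compromised yeast strain receives each compound; its growth is then quantified and normalised to vehicle-only controls.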

[2] = NCI Yeast Anticancer Drug Screen. Data for the wt1 strain (AID 149);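 also: 0% = growth of vehicle-treated wt1 cultures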; details: S. cerevisiae wt1 strain (SPY 50644) growth inhibition, stronger effect = higher value
In short: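 Growth inhibition read against vehicle controls after compound exposure of the wt1 yeast strain.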

[3] = NCI Yeast Anticancer Drug Screen. Data for the rad50EPP+ strain (AID 151);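 also: 0% = growth of vehicle-treated control cultures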; details: S. cerevisiae rad50 mutant strain, stronger effect = higher value
In short: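 Read-out is yeast growth inhibition relative to vehicle; cells used were the rad50EPP+ strain.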

[4] = NCI Yeast Anticancer Drug Screen. Data for the rad50 strain (AID 155);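 also: 0% = growth of vehicle-only cultures of the same strain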; details: S. cerevisiae rad50 strain growth inhibition, stronger effect = higher value
In short: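 Readout: growth inhibition relative to vehicle-treated cultures. Compound exposure was carried out in a genetically defined yeast strain deficient in DNA damage repair.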

[5] = NCI Yeast Anticancer Drug Screen. Data for the mec2-1 strain (AID 157); details: S. cerevisiae mec2-1 strain, stronger effect = higher value
In short: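 Using mec2-1 yeast: add compound, measure growth, express inhibition versus vehicle-treated cultures.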

[6] = NCI Yeast Anticancer Drug Screen. Data for the rad14 strain (AID 159);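 also: 0% = growth of vehicle-treated control cultures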; details: S. cerevisiae rad14 strain growth inhibition, stronger effect = higher value
In short: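 Growth inhibition vs vehicle controls; genetically altered yeast strain (DNA damage repair defect) treated with test compounds.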

[7] = NCI Yeast Anticancer Drug Screen. Data for the sgs1 mgt1 strain (AID 161);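 also: 0% = growth of cultures given vehicle only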; details: S. cerevisiae sgs1 mgt1 strain, stronger effect = higher value
In short: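 Yeast cells carrying a defined DNA-repair defect were exposed to test compounds. Growth inhibition was measured relative to vehicle-treated controls.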

[8] = NCI Yeast Anticancer Drug Screen. Data for the CLN2oe strain (AID 163);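 also: 0% = growth of vehicle-only control cultures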; details: S. cerevisiae CLN2oe strain, stronger effect = higher value
In short: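 Whole-cell yeast growth assay. A strain engineered for altered cell-cycle control received compound, and inhibition relative to vehicle-treated cultures was recorded.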

[9] = NCI Yeast Anticancer Drug Screen. Data for the cln2 rad14 strain (AID 165);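 also: 0% = growth equal to vehicle treated cultures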; details: S. cerevisiae cln2 rad14 strain, stronger effect = higher value
In short: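 Yeast strain cln2 rad14, bearing defects in cell cycle control and DNA repair, serves as the test system; values reflect growth inhibition compared with vehicle.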

[10] = NCI Yeast Anticancer Drug Screen. Data for the bub3 strain (AID 167); details: S. cerevisiae bub3 mutant strain, stronger effect = higher value
In short: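 Readout: yeast growth inhibition, expressed relative to vehicle-only wells. The test organism is a mutant strain from a panel with lesions in DNA repair or checkpoint genes.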

[11] = NCI Yeast Anticancer Drug Screen. Data for the wt2 strain (AID 169);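 also: 0% = growth of vehicle-treated yeast cultures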; details: S. cerevisiae wt2 strain growth inhibition, stronger effect = higher value
In short: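 Treated yeast vs. vehicle-treated yeast: growth inhibition determined.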

[12] = NCI Yeast Anticancer Drug Screen. Data for the mlh1 strain (AID 171);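 also: 0% = growth of vehicle-treated control cultures of the same strain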; details: S. cerevisiae mlh1 strain growth inhibition, stronger effect = higher value
In short: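 A yeast strain with a defined genetic lesion serves as the test organism. Cultures receive compound or vehicle, and growth is measured.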

[13] = NCI Yeast Anticancer Drug Screen. Data for the sgs1 strain (AID 173);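 also: 0% = growth of vehicle-only control cultures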; details: S. cerevisiae sgs1 mutant, stronger effect = higher value
In short: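 A genetically defined yeast mutant is incubated with the test compound, and its growth is compared to that of the same strain given vehicle.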

[14] = NCI Yeast Anticancer Drug Screen. Data for the mlh1 rad18 strain (AID 175); details: S. cerevisiae mlh1 rad18 strain growth inhibition, stronger effect = higher value
In short: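 Steps: expose repair-defective yeast to compound; measure growth; express inhibition against vehicle-treated controls.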

[15] = NCI Yeast Anticancer Drug Screen. Data for the rad18 strain (AID 177); details: S. cerevisiae rad18 mutant growth inhibition, stronger effect = higher value
In short: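 Measured value is growth inhibition of a yeast strain bearing a DNA repair alteration, referenced to vehicle-treated cells.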

[16] = at 5.0 µM (retest, dose inferred, filed as 0.5)
[17] = at 50.0 µM (retest, dose inferred, filed as 5.0)

Measured: growth inhibition

O=S(=O)(N/N=C/c1cccc(Cl)c1)c1ccccc1
inactive: [1]; at 1.2 µM -4% | [1]; at 3.7 µM -3% | [1]; at 11.0 µM 8% | [2]; at 1.2 µM 0% | [2]; at 3.7 µM 4% | [2]; at 11.0 µM 3% | [2]; at 33.0 µM 65% | [3]; at 1.2 µM 4% | [3]; at 3.7 µM 8% | [3]; at 11.0 µM 18% | [3]; at 33.0 µM 18% | [3]; at 100.0 µM 25% | [4]; at 1.2 µM -1% | [4]; at 3.7 µM -1% | [4]; [16] -14% | [4]; at 11.0 µM 7% | [5]; at 1.2 µM -3% | [5]; at 3.7 µM 4% | [5]; [16] -18% | [5]; at 11.0 µM 13% | [5]; at 33.0 µM 54% | [5]; [17] 66% | [5]; at 50.0 µM 55.5% | [6]; at 1.2 µM -7% | [6]; at 3.7 µM -6% | [6]; at 11.0 µM -1% | [7]; [16] -1% | [7]; at 50.0 µM 63.7% | [8]; at 1.2 µM -10% | [8]; at 3.7 µM -7% | [8]; at 11.0 µM 27% | [9]; [16] 20% | [9]; at 50.0 µM 67.4% | [10]; at 1.2 µM 1% | [10]; at 3.7 µM 1% | [10]; [16] -12% | [10]; at 11.0 µM 11% | [10]; at 50.0 µM 63.3% | [11]; at 1.2 µM -4% | [11]; at 3.7 µM -4% | [11]; at 11.0 µM 0% | [12]; at 1.2 µM -3% | [12]; at 3.7 µM 0% | [12]; at 11.0 µM 11% | [13]; at 1.2 µM 1% | [13]; at 3.7 µM 4% | [13]; at 11.0 µM 18% | [14]; [16] 57% | [15]; at 1.2 µM -3% | [15]; at 3.7 µM 1% | [15]; at 11.0 µM 29%
active: [1]; at 33.0 µM 88% | [1]; at 100.0 µM 99% | [2]; at 100.0 µM 99% | [4]; at 33.0 µM 87% | [4]; [17] 92% | [4]; at 50.0 µM 89.9% | [4]; at 100.0 µM 98% | [5]; at 100.0 µM 91% | [6]; at 33.0 µM 73% | [6]; at 100.0 µM 99% | [7]; [17] 86% | [8]; at 33.0 µM 84% | [8]; at 100.0 µM 82% | [9]; [17] 89% | [10]; at 33.0 µM 79% | [10]; [17] 88% | [10]; at 100.0 µM 98% | [11]; at 33.0 µM 86% | [11]; at 100.0 µM 99% | [12]; at 33.0 µM 83% | [12]; at 100.0 µM 99% | [13]; at 33.0 µM 77% | [13]; at 100.0 µM 99% | [14]; [17] 95% | [14]; at 50.0 µM 96.8% | [15]; at 33.0 µM 86% | [15]; at 100.0 µM 99%
